In PubChem BioAssay (NCI):
This is part of a sample that, as a whole, favours compounds with a hit. Of some 83,000 tested, about 20% had one in any assay.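 Step 1: grow cells in 96-well plates. Step 2: add test compound at a single concentration. Step 3: incubate 48 h. Step 4: record percent growth.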 The source made the active and inactive calls. The calls were made as follows: active = growth percent below 10; inactive = the rest.

Key:
Test in all cases: NCI-60 one-dose screen, 48 h (100 = growth as untreated, 0 = no growth, -100 = all killed)
SK-MEL-2 melanoma = details: 10 µM unless noted
EKVX NSCLC = details: 10 µM unless noted
SN12C renal = details: 10 µM unless noted
UO-31 renal = details: 10 µM unless noted
TK-10 renal = details: 10 µM unless noted
ACHN renal = details: 10 µM unless noted
CAKI-1 renal = details: 10 µM unless noted
A498 renal = details: 10 µM unless noted
CCRF-CEM leukemia = details: 10 µM unless noted
MOLT-4 leukemia = details: 10 µM unless noted
SR leukemia = details: 10 µM unless noted
RPMI-8226 leukemia = details: 10 µM unless noted
OVCAR-8 ovarian = details: 10 µM unless noted
OVCAR-5 ovarian = details: 10 µM unless noted
OVCAR-4 ovarian = details: 10 µM
SK-OV-3 ovarian = details: 10 µM unless noted
IGROV1 ovarian = details: 10 µM unless noted
OVCAR-3 ovarian = details: 10 µM unless noted
NCI/ADR-RES ovarian = details: 10 µM unless noted
HS 578T breast = details: 10 µM unless noted

Measured: growth

CCN(CC)CCCC(C)Nc1ccnc2cc(Cl)c(SCc3ccccc3)cc12 (stereo not drawn)
active: SK-MEL-2 melanoma -71.1% | EKVX NSCLC 3.57% | UO-31 renal -84.1% | TK-10 renal -30.8% | ACHN renal -89.2% | CAKI-1 renal -62.2% | A498 renal -90.1% | CCRF-CEM leukemia -25.9% | MOLT-4 leukemia -29.3% | SR leukemia -42.6% | RPMI-8226 leukemia -36.6% | OVCAR-8 ovarian -9.3% | OVCAR-5 ovarian -13.7% | OVCAR-4 ovarian 7.81% | SK-OV-3 ovarian -43.1% | IGROV1 ovarian -26.7% | OVCAR-3 ovarian -28.5% | NCI/ADR-RES ovarian -18.3%
inactive: SN12C renal 20.4%

COCc1nc2ccccc2[nH]1
inactive: SK-MEL-2 melanoma 102% | EKVX NSCLC 93.9% | SN12C renal 104% | UO-31 renal 87.3% | TK-10 renal 97.3% | ACHN renal 99.9% | CAKI-1 renal 93.4% | A498 renal 104% | CCRF-CEM leukemia 105% | MOLT-4 leukemia 93% | SR leukemia 101% | RPMI-8226 leukemia 108% | OVCAR-8 ovarian 102% | OVCAR-5 ovarian 99.8% | OVCAR-4 ovarian 106% | SK-OV-3 ovarian 101% | IGROV1 ovarian 101% | HS 578T breast 101% | NCI/ADR-RES ovarian 98.9%

CCCCCN(CCCCC)CCCCCCCCN1CCCc2ccccc21
inactive: SK-MEL-2 melanoma 89.7% | EKVX NSCLC 76.7% | SN12C renal 89.7% | UO-31 renal 62% | TK-10 renal 89% | ACHN renal 91.1% | CAKI-1 renal 54.8% | A498 renal 114% | CCRF-CEM leukemia 81.7% | MOLT-4 leukemia 27.7% | SR leukemia 21.5% | RPMI-8226 leukemia 84.1% | OVCAR-8 ovarian 89.1% | OVCAR-5 ovarian 107% | OVCAR-4 ovarian 95.9% | SK-OV-3 ovarian 106% | IGROV1 ovarian 76.4% | OVCAR-3 ovarian 72.1% | NCI/ADR-RES ovarian 92.2%

CCOC(=O)c1sc2nc(-c3cc(OC)c(OC)c(OC)c3)nc(N3CCOCC3)c2c1C
inactive: SK-MEL-2 melanoma 28.1% | EKVX NSCLC 39.5% | SN12C renal 36% | UO-31 renal 22.4% | TK-10 renal 48.3% | ACHN renal 33.6% | CAKI-1 renal 31.6% | CCRF-CEM leukemia 17.1% | MOLT-4 leukemia 17.1% | SR leukemia 41.8% | OVCAR-8 ovarian 44.1% | OVCAR-5 ovarian 74% | OVCAR-4 ovarian 19.7% | SK-OV-3 ovarian 56.1% | IGROV1 ovarian 50.5% | OVCAR-3 ovarian 15.5% | NCI/ADR-RES ovarian 53.9%
active: A498 renal -0.941% | RPMI-8226 leukemia 9.94%

CCCC[C@@H](C=O)NC(=O)[C@H](CC(C)C)NC(=O)[C@H](CC(C)C)NC(=O)OCc1ccccc1
inactive: SK-MEL-2 melanoma 13.4% | UO-31 renal 23.8% | ACHN renal 25.3% | OVCAR-8 ovarian 18.8% | OVCAR-4 ovarian 10.8% | SK-OV-3 ovarian 38.2%
active: EKVX NSCLC -14.2% | SN12C renal 2.11% | TK-10 renal -20.2% | CAKI-1 renal 4.61% | A498 renal -47.6% | CCRF-CEM leukemia -26.5% | MOLT-4 leukemia -11.7% | SR leukemia -24.4% | RPMI-8226 leukemia -10.2% | OVCAR-5 ovarian -34.5% | IGROV1 ovarian 8.93% | OVCAR-3 ovarian -29.1% | NCI/ADR-RES ovarian -2.88%

N#C/C(=C(/O)CCCO)c1nc2ccccc2c(=O)[nH]1
inactive: SK-MEL-2 melanoma 87.7% | EKVX NSCLC 108% | SN12C renal 100% | UO-31 renal 106% | TK-10 renal 110% | ACHN renal 106% | CAKI-1 renal 149% | A498 renal 124% | CCRF-CEM leukemia 97.8% | MOLT-4 leukemia 105% | SR leukemia 90.9% | RPMI-8226 leukemia 91.1% | OVCAR-8 ovarian 107% | OVCAR-5 ovarian 92.5% | OVCAR-4 ovarian 104% | SK-OV-3 ovarian 105% | IGROV1 ovarian 109% | HS 578T breast 102% | NCI/ADR-RES ovarian 95%

CC(=O)Nc1ccc(C=Nc2ccc3ccccc3c2)cc1
inactive: SK-MEL-2 melanoma 121% | EKVX NSCLC 116% | SN12C renal 99% | UO-31 renal 98.5% | TK-10 renal 106% | ACHN renal 118% | CAKI-1 renal 47.4% | A498 renal 108% | CCRF-CEM leukemia 93% | MOLT-4 leukemia 100% | SR leukemia 104% | RPMI-8226 leukemia 101% | OVCAR-8 ovarian 108% | OVCAR-5 ovarian 117% | OVCAR-4 ovarian 108% | SK-OV-3 ovarian 109% | IGROV1 ovarian 105% | OVCAR-3 ovarian 122% | NCI/ADR-RES ovarian 115%

O=[N+]([O-])c1cccc(N=NNc2cccc([N+](=O)[O-])c2)c1
inactive: SK-MEL-2 melanoma 104% | EKVX NSCLC 84.6% | SN12C renal 89.5% | UO-31 renal 80% | TK-10 renal 69.7% | ACHN renal 95.7% | CAKI-1 renal 87.5% | CCRF-CEM leukemia 84.3% | MOLT-4 leukemia 82.7% | SR leukemia 95.1% | RPMI-8226 leukemia 86% | OVCAR-8 ovarian 99.5% | OVCAR-5 ovarian 94.6% | OVCAR-4 ovarian 88.7% | SK-OV-3 ovarian 104% | IGROV1 ovarian 125% | OVCAR-3 ovarian 101% | HS 578T breast 101% | NCI/ADR-RES ovarian 94.4%
active: A498 renal -2.16%
